Laboratory results as given in PMC7819943, “Rice protein-binding microarrays: a tool to detect cis-acting elements near promoter regions in rice”.
In all, about 68,000 sequences were measured (“fluorescence intensity (a.u.)”: median about 9,100, highest 2% from about 16,000 on). The entries come from a sample that favours the highest values as a whole.

These sequences were tested against OsWRKY34 (Oryza sativa, UniProt Q0JBA9 1-250) (assay: protein-binding microarray (RPBM); PBS, 2% BSA, 51.3 ng/ul salmon testes DNA, 50 uM zinc acetate, 200 nM TF, 25 C, 1 h; high values mean tight binding). Settings: protein: recombinant; tags: N-terminal polyhistidine and DsRed monomer fusion (pET32a); label: CyDye5-dUTP incorporated in the synthesized complementary strand; 3' TTTTT single-stranded linker to array surface; dsDNA, one strand shown.
How it was run: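 A custom Agilent array was converted to double-stranded form by primer extension with Cy5-dUTP and blocked with 2% BSA. Protein at 200 nM in PBS with 2% BSA, salmon testes DNA and 50 µM zinc acetate was applied for 1 h at 25 °C, followed by washing. The proteins were polyhistidine–DsRed N-terminal fusions of transcription factors, expressed in E. coli BL21-CodonPlus and Ni–NTA-purified. The binding signal is per-feature fluorescence intensity (arbitrary units) from an Axon 4000B scanner.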

Sequence of OsWRKY34 (Q0JBA9 entry or part of it): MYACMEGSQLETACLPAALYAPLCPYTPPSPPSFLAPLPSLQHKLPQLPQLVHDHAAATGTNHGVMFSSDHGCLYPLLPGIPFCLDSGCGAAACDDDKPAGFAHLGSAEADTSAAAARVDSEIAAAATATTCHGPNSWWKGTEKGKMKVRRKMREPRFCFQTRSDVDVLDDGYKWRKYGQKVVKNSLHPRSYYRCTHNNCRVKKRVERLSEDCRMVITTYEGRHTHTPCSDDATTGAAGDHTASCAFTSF

Sequence	binding signal
TTGACTTTGTTTAAAGTCAAACTGCTTCAAGTTTGACTAACGGAGTCACCTAGTGCAG	9550 fluorescence intensity (a.u.)
TTTTGCTTATCATATCATATATTTTCTAAGCTTGATTTTTCGGAGTCACCTAGTGCAG	8050 fluorescence intensity (a.u.)
TCCAGAAGACACCCGCCTGCTCCACTGCCGTTCCTGTCGACGGAGTCACCTAGTGCAG	9120 fluorescence intensity (a.u.)
CTTCACTCTTGATTCAAAAGGTTTTATTTTTTTTTCTGGTCGGAGTCACCTAGTGCAG	8530 fluorescence intensity (a.u.)
ATCTGGTCTGCAGGTATTTTCTTTGTATTGTATATTTCTACGGAGTCACCTAGTGCAG	10000 fluorescence intensity (a.u.)
GGTGGTTCTGTGAGCCCGCGGGGTTGGGGTTGGGGCCTGGCGGAGTCACCTAGTGCAG	12900 fluorescence intensity (a.u.)
TTCCTTTTTCTATTTTTGGAATTTATTTTAATTTTTATTTCGGAGTCACCTAGTGCAG	8910 fluorescence intensity (a.u.)
GAACAACAACATGCCGCACGTGCGTATATATATATATATCCGGAGTCACCTAGTGCAG	10800 fluorescence intensity (a.u.)
GTGTTGTGTTTATTTTTTTATAATATCCATGATTGTAATCCGGAGTCACCTAGTGCAG	9640 fluorescence intensity (a.u.)
CATCTACGTGCTCTCTTTGGTTGGGGTGTTCTTGCTGCTACGGAGTCACCTAGTGCAG	17700 fluorescence intensity (a.u.)
ACTAAACTCTGCCTTCATCATATTCCCAGCTGGTAACTCTCGGAGTCACCTAGTGCAG	10300 fluorescence intensity (a.u.)
TGGTGGTTTTCGTCGTCGTCGTCGTCGTCGGCTTCATATACGGAGTCACCTAGTGCAG	10100 fluorescence intensity (a.u.)
ATGGAATCGATCACCTGCAATGCAACACCGTGCCATAATCCGGAGTCACCTAGTGCAG	8520 fluorescence intensity (a.u.)
CAGATCGACTCGACTCGACCAGGTTCTCTCGTTTTTACTCCGGAGTCACCTAGTGCAG	9940 fluorescence intensity (a.u.)
GACCCACCACCACCACCACGCCGCGAGCACGCGAGCGAACCGGAGTCACCTAGTGCAG	8880 fluorescence intensity (a.u.)
AGGACACCTTAGCATTCAGCCATCTTATTTCTCTGTATTACGGAGTCACCTAGTGCAG	9420 fluorescence intensity (a.u.)
CAAATTATGAGCCTGTTCACTTTGATGCTCTTTTCAACCACGGAGTCACCTAGTGCAG	8320 fluorescence intensity (a.u.)
GTCTCTTTCCGCTGCTTCGTTTCTGTCTCCGGTTTATTCACGGAGTCACCTAGTGCAG	18800 fluorescence intensity (a.u.)
TCCTCTTTTTGCTGGCTTTCTGTTGACTGTTATTTTATTTCGGAGTCACCTAGTGCAG	17100 fluorescence intensity (a.u.)

Sequence	binding signal
GATTCCTTCCTTTTGTTTTTGGGCCGAATTCTCCTTCTTTCGGAGTCACCTAGTGCAG	13000 fluorescence intensity (a.u.)
GTTTGTCCCTTTTGACATATGAACTCTTCTCCATGATTTCCGGAGTCACCTAGTGCAG	8060 fluorescence intensity (a.u.)
TATATATATATATATATATATATATATATATATAAAGAGACGGAGTCACCTAGTGCAG	11100 fluorescence intensity (a.u.)
GTTTCTTACCCATCTACTATGGCCTATTTAACCCTGCGCCCGGAGTCACCTAGTGCAG	11000 fluorescence intensity (a.u.)
TACTATACCACTTACTACTAAGTATTCTGCGCACAAACAGCGGAGTCACCTAGTGCAG	10800 fluorescence intensity (a.u.)
GTGTGTGCATGCTGATAGCTTGGTCTCTTGAGGATAATTGCGGAGTCACCTAGTGCAG	9730 fluorescence intensity (a.u.)
GAAATACTCCAATGGGTTAACTTAGGGTCGGGAAGGGGAGCGGAGTCACCTAGTGCAG	10100 fluorescence intensity (a.u.)
ATCTTATGGTGTATTTTTTTTTTCTCCGGTGCAGGTTGGTCGGAGTCACCTAGTGCAG	8260 fluorescence intensity (a.u.)
CCGCCATGTGGGCCCCACCTCGCCGCCTCCGCTCCACTCTCGGAGTCACCTAGTGCAG	13600 fluorescence intensity (a.u.)
CCAAAAACACTCACTCGGCCCACATCACGCCACCACCCCGCGGAGTCACCTAGTGCAG	9750 fluorescence intensity (a.u.)
AGTAAAGTCCATCACCGGTCCCTAAACTTGTACCGCTATGCGGAGTCACCTAGTGCAG	8810 fluorescence intensity (a.u.)
TATTACTACCTTCATATTTTAATGTATGACGCCGTTGACTCGGAGTCACCTAGTGCAG	11900 fluorescence intensity (a.u.)
AACCTTTTCTTTCTTTCTTCACTTTGGTTGCGTTGCGTCTCGGAGTCACCTAGTGCAG	24200 fluorescence intensity (a.u.)
CCACTTTTGCAGATTGCAGGGCGCGCAGTACTGCCGACAGCGGAGTCACCTAGTGCAG	18900 fluorescence intensity (a.u.)
ATACCCGATCTCATTATTATGAACCAGTTATGTAATAACACGGAGTCACCTAGTGCAG	8020 fluorescence intensity (a.u.)
GCTAGCGCTGGAATGGTCCTACTTCTTTCATTTACAACATCGGAGTCACCTAGTGCAG	8690 fluorescence intensity (a.u.)
ACCACTTAATCTTTATCTTTGTTAGATTCATTACTACTATCGGAGTCACCTAGTGCAG	8310 fluorescence intensity (a.u.)
CTATCGATATAATCTCTAAGTGAGTTTTTTGTATTTTTTTCGGAGTCACCTAGTGCAG	8020 fluorescence intensity (a.u.)
GTACTATGTATTGTCCCATCGTTGTATAGGTTGGTTTTTTCGGAGTCACCTAGTGCAG	8240 fluorescence intensity (a.u.)

Sequence	binding signal
TCCACCTTTTCATCAATATAGTCATGCATTAATACAGTCACGGAGTCACCTAGTGCAG	8670 fluorescence intensity (a.u.)
CCGCACAATCCGCGCCGCCATCAGTTCGCTCTCGCCACCACGGAGTCACCTAGTGCAG	9020 fluorescence intensity (a.u.)
CGCCACCGTCCTGCTCACCGGCGTTCCGCCGGAACGACTTCGGAGTCACCTAGTGCAG	9640 fluorescence intensity (a.u.)
GGGGTTTCTCATGGGCCAACTATACATTCACACGCGGCCGCGGAGTCACCTAGTGCAG	17400 fluorescence intensity (a.u.)
ACTTCACCGGTTTCCGGCGTCCGGCGCGGCGCCTGCAGAACGGAGTCACCTAGTGCAG	9530 fluorescence intensity (a.u.)
GGCTGGTTTGGTTTGTGGCTAAAATTGGCCTTACCAATTTCGGAGTCACCTAGTGCAG	10500 fluorescence intensity (a.u.)
TTTTGCTTTGGTTGGTTTGCTCGTTTTTTTTTTCTTTTCTCGGAGTCACCTAGTGCAG	19600 fluorescence intensity (a.u.)
AATGTATAGGTGGTCCCGTGCTTTTGTATTGTGTTTGCGTCGGAGTCACCTAGTGCAG	10400 fluorescence intensity (a.u.)
GGGTAGGAGGAGGTAATTGAGAGGTAATTCCTCCTTTAATCGGAGTCACCTAGTGCAG	9220 fluorescence intensity (a.u.)
TGGATTTAGGATGTTACTTTGATTTGGGGATTTGGGGTTTCGGAGTCACCTAGTGCAG	17200 fluorescence intensity (a.u.)
GTGTGTTGGAGCTGCCGGTGTGTGGGTGGGGTTATTTTTTCGGAGTCACCTAGTGCAG	25100 fluorescence intensity (a.u.)
ACCATATGCATCTGAATTTGTTCTGAGTATACTCCATTTCCGGAGTCACCTAGTGCAG	10600 fluorescence intensity (a.u.)
GCTGGGAGTTAGAACGGTGATCCATCTAGATGTAATGGTCCGGAGTCACCTAGTGCAG	8740 fluorescence intensity (a.u.)
TTGGCGCGCGGTTGGTGGGGCGGTGGTGGTGGTGGTGCCTCGGAGTCACCTAGTGCAG	17400 fluorescence intensity (a.u.)
CCCGCAGATTGGATTGGATTGGGTTGGATTGGATTGGATGCGGAGTCACCTAGTGCAG	10300 fluorescence intensity (a.u.)
AGGTTCTATGACAGTATTGCACCCGGTTTTGTCAGCTGACCGGAGTCACCTAGTGCAG	8600 fluorescence intensity (a.u.)
ATATAAGGGATTTTGAGTTTTTGATTGCAACGTTTGACCACGGAGTCACCTAGTGCAG	8550 fluorescence intensity (a.u.)
TTATAACATGTCATTAATAAAGGGCATTATGCAACTAATACGGAGTCACCTAGTGCAG	64200 fluorescence intensity (a.u.)
